Assay results from PubChem BioAssay (NCATS).
Where “and” joins values, the source holds several entries; their conditions need not be identical. Equal entries are not always repeated. Records with an inconclusive call do not appear. Values without a mark were called inactive. The call rests on the fitted dose curve; in most records, active means well fitted curve in the direction sought with a large enough effect; inconclusive means small, poorly fitted or top-dose-only effect, or another doubt; inactive means no such curve, though single readings can be large or run the other way.

Experiment: qHTS Assay for Identifying Gametocytocidal Compounds (AID 743244);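 further: actives lower the fluorescent signal which means gametocytes are killed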
Conditions: P. falciparum 3D7 stage III-V gametocytes, alamarBlue, 72 h; max response: stronger effect = lower value
Outline: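 Stage III-V P. falciparum 3D7 gametocytes, 20,000 per well, were exposed to compounds for 72 h at 37C, 5% CO2. AlamarBlue was then added for 24 h and viability was read as fluorescence at Ex 525/Em 598 nm.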
On the % scale 0 is the no-effect control and ±100 the full control effect.

SMILES | max response
Cc1nc([N+](=O)[O-])cn1-c1ccc([N+](=O)[O-])cc1 | 9.29%
CC(=O)OCC(=O)Nc1cc(C#N)cc(NC(=O)COC(C)=O)c1Cl | -6.24%
CC(=O)N(CC(O)CO)c1c(I)c(C(=O)NCCO)c(I)c(C(=O)NCC(O)CO)c1I (stereo not drawn) | 13.7%
CN1CCC(=C2c3ccccc3CCc3cccnc32)CC1 | 7.49%
NCC(=O)O | -6.74%
COc1c(C)c2c(c(O)c1C/C=C(\C)CCC(=O)OCCN1CCOCC1)C(=O)OC2 | 2.71%
C[C@H]1C[C@@H]2[C@H]([C@@H](O)C[C@@]3(C)[C@H]2CC[C@]3(O)C(=O)CO)[C@@]2(C)C=CC(=O)C=C12 | -12.4%
O=[N+]([O-])c1nccn1CO[C@@H](CO)[C@H](O)CO | -9.19%
COc1c(N2C[C@@H]3CCCN[C@@H]3C2)c(F)cc2c(=O)c(C(=O)O)cn(C3CC3)c12 | 11.5% and 6.91%
Cc1ccccc1N1CCN(CCc2nnc3n2CCCC3)CC1 | -15.7%
O=C(O)C(=O)Nc1cccc(-c2nn[nH]n2)c1 | -10.1%
Nc1ncnc2nc[nH]c12 | 3.66%
CN1C(CSCC(F)(F)F)Nc2cc(Cl)c(S(N)(=O)=O)cc2S1(=O)=O (stereo not drawn) | 2.14%
CN(C(=O)C(Cl)Cl)c1ccc(OC(=O)c2ccco2)cc1 | 8.61%
Cc1cccc(C)c1NC(=O)c1cc(S(N)(=O)=O)c(Cl)cc1O | 11.8%
CC1(C)S[C@@H]2[C@H](NC(=O)C(c3ccccc3)S(=O)(=O)O)C(=O)N2[C@H]1C(=O)O (stereo partly drawn) | -17.7%
CC1CN(c2cc3c(cc2F)c(=O)c(C(=O)O)cn3-c2ccc(F)cc2F)CCN1 (stereo not drawn) | -18.1%

SMILES | max response
CC(COc1ccccc1)NN (stereo not drawn) | -1.29%
CCOC(=O)O[C@]1(C(=O)OCCl)CC[C@H]2[C@@H]3CCC4=CC(=O)C=C[C@]4(C)[C@H]3[C@@H](O)C[C@@]21C | -2.36%
CC(=O)CC/C=C(\C)CC/C=C(\C)CC/C=C(\C)CCC=C(C)C | -1.07%
CN=C(N)NC(=O)Nc1c(C)cccc1C | 9.51%
CC(=O)O[C@@H]1C(=O)O[C@@H]2[C@H]1OC(=O)[C@@H]2OC(C)=O | 14.5%
NC(=O)COCCN1CCN(C(c2ccccc2)c2ccc(Cl)cc2)CC1 (stereo not drawn) | -3.31%
C1N2CN3CN1CN(C2)C3 | 2.07%
Cc1cccc(N(C)C(=S)Oc2ccc3c(c2)CCC3)c1 | 14.9%
O=C(COCCOCCOCC(=O)Nc1c(I)cc(I)c(C(=O)O)c1I)Nc1c(I)cc(I)c(C(=O)O)c1I | 31%
CN1CCC(N(Cc2cccs2)c2ccccc2)CC1 | 8.89%
O=C(O)CCC(=O)OC[C@@H](NC(=O)C(Cl)Cl)[C@H](O)c1ccc([N+](=O)[O-])cc1 | -4.91%
COc1ccccc1OCC1CNC(=O)O1 (stereo not drawn) | -14.2%
CO/N=C(/C(=O)N[C@@H]1C(=O)N2C(C(=O)[O-])=C(C[n+]3ccn4ncccc43)CS[C@H]12)c1nsc(N)n1 | -9.85% and -19.4%
C[N+]1(C)CCC(OC(=O)C(O)(c2ccccc2)C2CCCC2)C1 (stereo not drawn) | -10.9% and -9.67%
CC1c2ccccc2CN1NC(=O)c1ccc(Cl)c(S(N)(=O)=O)c1 (stereo not drawn) | 33.5%
CO[C@@]1(NC(=O)CSC[C@@H](N)C(=O)O)C(=O)N2C(C(=O)O)=C(CSc3nnnn3C)CS[C@@H]21 | 3.25%
